KCNQ2 pot: potentiators of rat KCNQ2 potassium channel; O88943; CHO-K1 KCNQ2, FluxOR thallium flux fluorescence; stronger effect = higher value; B-score at 10 µM; 310,000 tested, 0.54% active;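 active means fluorescence ratio B-score at least 3 SD of library B-scores, with initial fluorescence B-score within 3 of them, cut at about 5.3 in these data; same plate scores as AID 2156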;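 further: B-score of peak minus minimum over baseline fluorescence ratio after K+ and Tl+ stimulus; positive B-score means potentiation of KCNQ2 with more thallium influx and brighter signal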
Target sequence (O88943 whole entry, looked up): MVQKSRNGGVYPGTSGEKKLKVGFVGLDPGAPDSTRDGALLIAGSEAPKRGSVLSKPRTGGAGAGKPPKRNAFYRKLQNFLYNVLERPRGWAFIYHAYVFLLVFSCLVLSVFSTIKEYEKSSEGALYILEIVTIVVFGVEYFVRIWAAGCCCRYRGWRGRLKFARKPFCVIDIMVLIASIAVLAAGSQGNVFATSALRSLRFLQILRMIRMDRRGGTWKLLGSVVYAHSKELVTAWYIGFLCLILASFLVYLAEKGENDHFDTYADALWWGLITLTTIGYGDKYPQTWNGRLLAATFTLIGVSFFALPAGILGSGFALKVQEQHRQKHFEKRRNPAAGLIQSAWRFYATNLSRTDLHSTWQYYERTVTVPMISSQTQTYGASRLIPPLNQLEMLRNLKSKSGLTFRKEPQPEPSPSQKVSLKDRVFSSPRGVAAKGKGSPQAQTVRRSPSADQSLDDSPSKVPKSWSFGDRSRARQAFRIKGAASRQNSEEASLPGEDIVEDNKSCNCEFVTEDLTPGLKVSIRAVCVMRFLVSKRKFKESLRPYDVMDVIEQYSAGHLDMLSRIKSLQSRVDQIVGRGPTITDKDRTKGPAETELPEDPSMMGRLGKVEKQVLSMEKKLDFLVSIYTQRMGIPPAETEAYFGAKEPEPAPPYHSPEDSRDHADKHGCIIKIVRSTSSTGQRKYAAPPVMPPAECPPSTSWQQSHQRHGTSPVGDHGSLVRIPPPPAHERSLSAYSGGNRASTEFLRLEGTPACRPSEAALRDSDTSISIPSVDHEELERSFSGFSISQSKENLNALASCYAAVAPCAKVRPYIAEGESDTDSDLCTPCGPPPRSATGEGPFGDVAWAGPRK
KCNQ2 inh: inhibitors of rat KCNQ2 potassium channel. O88943. CHO-K1 KCNQ2, FluxOR thallium flux, 20 min; stronger effect = lower value. 310,000 tested, 1.1% active. AID 2156. B-score at 10 µM;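 active means fluorescence ratio B-score at most minus 3 library SDs, with starting brightness B-score within 2 library SDs, cut at about -5.5 in these data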
KCNQ2 block conf: rat KCNQ2 channel inhibition, confirmatory screen | activity change, negative = inhibition, % at 10 µM | KCNQ2-expressing cells, thallium flux; stronger effect = lower value | shares compounds with KCNQ2 inh | 1,000 tested, 57% active | AID 493025;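 further: 0% = vehicle wells and values are ratio percent relative to vehicle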
KCNQ1 spec: selectivity of KCNQ2 inhibitors against human KCNQ1; shares compounds with KCNQ2 inh; KCNQ1-expressing cells, FluxOR thallium flux fluorescence; stronger effect = lower value; activity change, negative = inhibition, % at 10 µM; 1,000 tested, 15% active;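 active means activity change at least 3 SD of negative controls below their mean in both duplicate wells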;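 further: CHO cells stably transfected with KCNQ1 and depolarized by potassium stimulus; peak minus minimum fluorescence over baseline after thallium addition; 0% = vehicle negative control and -100% = blank without thallium stimulus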
CHO Tl ctr: KCNQ2 inhibitor counter-screen hit in parental CHO cells. 1,000 tested, 14% active. activity change, % at 10 µM. thallium flux counter-screen; stronger effect = lower value. shares compounds with KCNQ2 inh;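 further: 0% = vehicle negative controls with stimulus buffer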
KCNQ2 patch conf: confirmation of rat KCNQ2 potassium channel inhibitors; shares compounds with KCNQ2 inh; AID 588531; KCNQ2-expressing cells, automated patch clamp current; 550 tested, 49% active; calls only at 10 µM
Numbers without * were called inactive; i = inactive; . = no result given; + = active, no number. An excerpt weighted towards active compounds, which were near 1.6% of everything screened. Unless noted, how the calls were made is not given here.

SMILES	KCNQ2 pot	KCNQ2 inh	others
Cc1ccc(C(=O)C(C)OC(=O)c2n[nH]c(=O)c3ccccc23)cc1 (configuration not stated)	0.15	i
CCC(=Nc1ccccc1O)C1=C(O)CC(c2ccccc2)CC1=O (configuration not stated)	0.29	i
CC(C)(C)OC(=O)NCCc1nnc(SCc2ccccc2Cl)o1	.	i
COc1ccc(F)cc1S(=O)(=O)Nc1cc2c3c(c1)CCC(=O)N3CCC2	.	i
CCOc1cc(C(=O)Nc2ccc(S(=O)(=O)NC3=NCCCCC3)cc2)cc(Br)c1OC	.	i
O=C1CC(c2ccco2)Cc2nc(N3CCc4ccccc4C3)ncc21 (configuration not stated)	-10.3	-10.3*	KCNQ2 block conf=-27.0%*;KCNQ1 spec=i;CHO Tl ctr=i;KCNQ2 patch conf=i
O=c1c2ccccc2[nH]c(=S)n1Cc1ccccc1	0.43	i
COc1cccc(-c2cc3nc(-c4ccccc4)cc(N4CCC5(CC4)OCCO5)n3n2)c1	-8.41	-8.41*	KCNQ2 block conf=-31.5%*;KCNQ1 spec=i;CHO Tl ctr=i;KCNQ2 patch conf=i
COc1ccc(S(=O)(=O)N2CCCCCC2)cc1NC(=O)CN1C(=O)NC(C)(c2ccccc2)C1=O (configuration not stated)	2.24	i
CCOP(=O)(OCC)C(NC(=O)Nc1c(C)cc(C)cc1C)c1ccccc1 (configuration not stated)	-9.24	-9.24*	KCNQ2 block conf=-21.0%*;KCNQ1 spec=i;CHO Tl ctr=i;KCNQ2 patch conf=+
COC(=O)c1ccccc1NC(=O)c1ccnn1C	0.46	i
COc1ccc(-c2nc(CN3CCCC(C(=O)NC4CCCC4)C3)c(C)o2)cc1 (configuration not stated)	.	i
CCOc1cc(CNc2ccc(Br)cc2)cc(Br)c1OCC(=O)NC(C)(C)C	-6.83	-6.83*	KCNQ2 block conf=-24.0%*;KCNQ1 spec=i;CHO Tl ctr=i;KCNQ2 patch conf=i
CC(C)(C)NCCOCCOc1ccccc1-c1ccccc1	1.74	i
CN1CCN(C(=O)/C(=C\c2ccccc2)c2ccccc2)CC1	1.39	i
CSc1ccccc1NC(=O)CN(C)Cc1cccc(Cl)c1	.	i
Clc1ccc(-c2nnc(-c3ccccc3)c(-c3c[nH]c4ccccc34)n2)cc1	1.13	i
COc1ccc(-c2cc(C(=O)N(C)Cc3ccc(F)cc3)c3ccccc3n2)cc1OC	-7.49	-7.49*	KCNQ2 block conf=-53.0%*;KCNQ1 spec=-47.5%*;CHO Tl ctr=-55.5%*;KCNQ2 patch conf=+
CCCN(CCC)C(=O)c1cc(S(=O)(=O)N2CCCCC2)c[nH]1	1.01	i
CCc1ccccc1NC(=O)NC(C)c1ccc2c(c1)OCO2 (configuration not stated)	1.55	i
COc1ccc(C)cc1NC(=O)C1CCN(C(=O)C2CC(=O)N(c3ccc(C)cc3)C2)CC1 (configuration not stated)	.	i
CC(C)(C)n1nnnc1C(c1ccc(C#N)cc1)N1CCCC2(CCCCC2)C1 (configuration not stated)	-7.08	-7.08*	KCNQ2 block conf=-37.0%*;KCNQ1 spec=-38.0%*;CHO Tl ctr=-37.0%*;KCNQ2 patch conf=i
COc1ccc(CCNC(=O)CN2CCCc3ccccc32)cc1OC	.	i
Cc1ccc(CSC2=NCCN2S(=O)(=O)c2ccc(F)cc2)cc1	.	i
O=C(Cn1ncc2c([nH]c3ccccc32)c1=O)N1CCOCC1	.	i
SMILES	KCNQ2 pot	KCNQ2 inh	others
O=C(O)Cc1sc(Nc2cccc3ccccc23)nc1-c1ccc(Cl)cc1	-8.23	-8.23*	KCNQ2 block conf=i;KCNQ1 spec=i;CHO Tl ctr=i
C[C@@H](CN1C2=NC[C@H](Cc3ccccc3)N2C[C@H]1Cc1ccc(O)cc1)NC(=O)CCC1CCCCC1	.	i
O=C(CN1C(=O)c2ccccc2S1(=O)=O)NC(Nc1ccccc1F)C(Cl)(Cl)Cl (configuration not stated)	.	i
Cc1cc(C=O)c(O)cc1O	1.1	i
COC(=O)C1CCN(C(=O)COC(=O)C2CCN(S(=O)(=O)c3ccc(C)c(C)c3)CC2)CC1	.	i
Cc1cccc(C)c1OCC(O)CN(Cc1ccccc1O)C1CCCCC1 (configuration not stated)	-8.39	-8.39*	KCNQ2 block conf=-41.0%*;KCNQ1 spec=-43.0%*;CHO Tl ctr=-35.5%*;KCNQ2 patch conf=+
C[C@H]1CC[C@@]2(O[C@@H](CCO)C[C@H](O)[C@H]2O)O1	0.12	i
COc1ccc(CCNC(=O)c2cc(-c3ccco3)nc3ccccc23)cc1	-8.16	-8.16*	KCNQ2 block conf=-27.0%*;KCNQ1 spec=i;CHO Tl ctr=i;KCNQ2 patch conf=+
O=C(NC1c2ccccc2-c2ccccc21)N1CCCCC1	-6.76	-6.76*	KCNQ2 block conf=-25.0%*;KCNQ1 spec=i;CHO Tl ctr=i;KCNQ2 patch conf=+
O=C(COC(=O)c1ccccc1NCCO)NCCc1ccccc1	1.06	i
Cc1nn(C(C)C(=O)NCc2ccccc2Cl)c(=O)c2c1sc1ccccc12 (configuration not stated)	-7.8	-7.8*	KCNQ2 block conf=-31.5%*;KCNQ1 spec=i;CHO Tl ctr=i;KCNQ2 patch conf=+
Cc1cc([N+](=O)[O-])nn1CCCC(=O)NCc1ccc(F)cc1	2.94	i
COCCOCCn1c(/C=C/c2ccccc2)nc2ccccc21	.	i
CC(C)N(C(=O)CSc1nc2ccccc2n1Cc1ccccc1)C(C)C	.	i
CCCCCCCC1CC(/C(C)=N/NC(N)=O)OC1=O (configuration not stated)	.	i
O=C(CCSc1ccc(Cl)c(Cl)c1)NC12CC3CC(CC(C3)C1)C2	-10.7	-10.7*	KCNQ2 block conf=i;KCNQ1 spec=i;CHO Tl ctr=i
COc1ccc(Nc2ccccc2NC(=O)c2ccccc2Br)cc1	-9.62	-9.62*	KCNQ2 block conf=-22.0%*;KCNQ1 spec=i;CHO Tl ctr=i;KCNQ2 patch conf=+
O=C(C1CCCN(S(=O)(=O)c2ccc(F)cc2)C1)N1CCCCC1 (configuration not stated)	2.14	i
Cc1csc2c(=O)[nH]cnc12	0.07	i
CCCCCCCC(=O)NNC(=O)Cc1ccccc1	0.67	i
Nc1ccc(S(=O)(=O)Nc2nccc(/C=C/c3cccc(Br)c3)n2)cc1	0.07	i
COc1ccc(CCN(C)C(=O)c2cc(-c3ccc(C)cc3)nc3ccccc23)cc1OC	-6.74	-6.74*	KCNQ2 block conf=-45.0%*;KCNQ1 spec=-45.5%*;CHO Tl ctr=-41.5%*;KCNQ2 patch conf=+
CN(Cc1cnccn1)C(=O)CC1C(=O)NCCN1Cc1c(F)cccc1Cl (configuration not stated)	0.01	i
COc1ccc(CNc2nc(NCc3ccc(OC)cc3)n(C(C)=O)n2)cc1	.	i
CN(C)CCNc1nc(-c2ccco2)c2c(c1C#N)CC(C)(C)OC2	.	i
SMILES	KCNQ2 pot	KCNQ2 inh	others
O=C(OCC(=O)N(Cc1ccccc1)Cc1ccccc1)c1ccccc1NCCO	-7.54	-7.54*	KCNQ2 block conf=-33.5%*;KCNQ1 spec=i;CHO Tl ctr=i;KCNQ2 patch conf=+
O=C1NC(=S)S/C1=C\c1coc2ccccc2c1=O	1.74	i
CCOC(=O)C1CCN(C(=O)c2ccccc2NC(=O)C2=C(C)OCCS2)CC1	0.02	i
O=C(NCC(c1ccco1)N1CCCC1)c1ccc(S(=O)(=O)Nc2ccccc2F)cc1 (configuration not stated)	0.06	i
CC1CCN(CC(=O)Nc2nc(-c3ccccc3)cs2)CC1	-7.34	-7.34*	KCNQ2 block conf=i;KCNQ1 spec=i;CHO Tl ctr=i
CC(C)Oc1ccc(C(=O)NC2CCCCC2)cc1	.	i
Cc1ccc(OCc2nnc(SCC(=O)Nc3cccc4ccccc34)n2-c2ccccc2)cc1	-8.54	-8.54*	KCNQ2 block conf=i;KCNQ1 spec=i;CHO Tl ctr=i
Clc1ccc2[nH]c3c(c2c1)CNCC3	.	i
O=C(Nc1ccc2ccccc2c1)c1ccc(Cl)cc1Cl	0.71	i
COc1cccc(N2CCN(C(=O)c3cccn4c(=O)c5c(C)c(C)sc5nc34)CC2)c1	.	i
Cc1cc(C)c(C)c(S(=O)(=O)NCCCn2ccnc2)c1C	.	i
Cc1ccc(-c2cc(C(=O)N3CCCCC3)c3ccccc3n2)cc1C	-9.31	-9.31*	KCNQ2 block conf=-36.5%*;KCNQ1 spec=i;CHO Tl ctr=i;KCNQ2 patch conf=+
